In PubChem BioAssay (Tox21):
Values joined by “and” are separate entries in the source; they are usually repeats but may differ in a detail not shown here. Identical values can stand only once. Where a structure was tested more than once in an assay, its records may differ in their call. Active and inactive are the calls of the source. Where a call stands in place of a potency, no number is given. Unless noted, the call rests on the fitted dose curve; in most records, active means well fitted curve in the direction sought with a large enough effect in the repeat runs; inconclusive means weak or mixed curves; inactive means no such curve, though single readings can be large; an effect the other way counts as inactive or inconclusive.

Key:
[1] = qHTS assay to identify small molecule antagonists of the thyroid receptor (TR) signaling pathway (AID 743065); further: nearly all actives have a fitted effect of over 55% in size; further: potency means the concentration at half of the fitted maximal effect
Procedure, shortened: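 GH3.TRE-Luc rat pituitary cells (two TREs driving luciferase) were dosed with compound, then stimulated with 1 nM T3 (final) for 23.5 h at 37 C. ONE-Glo luminescence was the read-out, with CellTiter-Fluor fluorescence as the cytotoxicity counter-screen.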

[2] = tested on: thyroid hormone receptor (rat, GH3 cells); assay: qHTS assay to identify small molecule agonists of the thyroid receptor (TR) signaling pathway (AID 743066; calls by dose curve; further: potency means the concentration at half of the fitted maximal effect)
[3] = molecular target: Estrogen receptor (Homo sapiens) (UniProt P03372); assay: qHTS assay to identify small molecule agonists of the estrogen receptor alpha (ER-alpha) signaling pathway (AID 743075; calls by dose curve; further: potency means the concentration at half of the fitted maximal effect)
Chain of Estrogen receptor (Homo sapiens) (P03372 whole entry, looked up): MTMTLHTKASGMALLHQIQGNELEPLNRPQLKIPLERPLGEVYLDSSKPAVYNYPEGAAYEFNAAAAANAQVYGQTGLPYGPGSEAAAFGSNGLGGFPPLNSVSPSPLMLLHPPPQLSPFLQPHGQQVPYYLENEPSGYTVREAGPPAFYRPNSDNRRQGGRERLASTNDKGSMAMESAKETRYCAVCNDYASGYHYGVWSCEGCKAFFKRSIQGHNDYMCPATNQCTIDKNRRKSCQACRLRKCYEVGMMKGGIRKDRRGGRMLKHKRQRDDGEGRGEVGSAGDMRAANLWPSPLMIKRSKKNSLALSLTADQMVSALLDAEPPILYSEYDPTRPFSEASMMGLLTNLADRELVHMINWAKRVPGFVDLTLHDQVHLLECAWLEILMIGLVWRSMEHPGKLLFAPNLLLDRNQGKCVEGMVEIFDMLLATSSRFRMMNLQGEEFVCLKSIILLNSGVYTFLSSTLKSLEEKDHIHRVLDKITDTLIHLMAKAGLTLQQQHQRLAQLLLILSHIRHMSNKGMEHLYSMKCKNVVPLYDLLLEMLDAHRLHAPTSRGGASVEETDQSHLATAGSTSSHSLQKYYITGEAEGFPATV

[4] = molecular target: Estrogen receptor (Homo sapiens) (UniProt P03372); assay: qHTS assay to identify small molecule agonists of the estrogen receptor alpha (ER-alpha) signaling pathway using the BG1 cell line (AID 743079); details: BG1Luc4E2 cells, ERE-luciferase agonist, 22 h; activation: at 70.3 µM (top of the series); further: nearly all actives have a fitted effect of over 20% in size; further: potency means the concentration at half of the fitted maximal effect
[5] = qHTS assay to identify small molecule that activate the aryl hydrocarbon receptor (AhR) signaling pathway - cell viability counter screen (AID 743086); further: nearly all actives have a fitted effect of over 45% in size; further: potency means the concentration at half of the fitted maximal effect
Procedure, shortened: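 HepG2-AhR-luc (HG2L7.5c1) cells, 4000/well, treated 24 h at 37 C with compound; viability measured as CellTiter-Fluor fluorescence after 30 min in the same wells as the luciferase read.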

[6] = qHTS assay to identify small molecule phospholipidosis (PLD) inducers (AID 1259344; active means well fitted curve in the direction sought with a large enough effect; inconclusive means small, poorly fitted or top-dose-only effect, or another doubt; inactive means no such curve, though single readings can be large; an effect the other way counts as inactive or inconclusive)
Procedure, shortened: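 HepG2 cells, 900/well, treated with compound plus LipidTOX Red for 24 h at 37 C; amiodarone positive and DMSO negative controls. Fixed with paraformaldehyde/Hoechst, then high-content imaging scored LipidTOX pit count and integrated intensity per well and per cell.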

[7] = qHTS assay to identify small molecule antagonists of the thyroid receptor (TR) signaling pathway - cell viability counter screen (AID 743064); further: nearly all actives have a fitted effect of over 50% in size; further: potency means the concentration at half of the fitted maximal effect
Procedure, shortened: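 Same-well viability check: GH3.TRE-Luc cells stimulated with 1 nM T3 alongside test compound for 23.5 h, followed by CellTiter-Fluor fluorescence.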

[8] = molecular target: Estrogen receptor (Homo sapiens) (UniProt P03372); assay: qHTS assay to identify small molecule antagonists of the estrogen receptor alpha (ER-alpha) signaling pathway (AID 743069; active means well fitted curve in the direction sought with a large enough effect in the signal ratio in the repeat runs, not every such curve was filed as active; inconclusive means weak or mixed curves, or effect the other way; inactive means no such curve, though single readings can be large or run the other way; the % refers to the signal ratio; further: potency means the concentration at half of the fitted maximal effect)
Procedure, shortened: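 HEK293 ER-alpha-UAS-bla GripTite cells, held overnight in 2% charcoal-stripped FBS, 5,000 cells/well, preincubated 4 h, then compound plus 17beta-estradiol for 18 h at 37C. Beta-lactamase read by LiveBLAzer B/G FRET substrate, 2 h at room temperature.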

[9] = qHTS assay to identify small molecule antagonists of the estrogen receptor alpha (ER-alpha) signaling pathway - cell viability counter screen (AID 743074; calls by dose curve;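 further: HEK293 cells carrying ER-alpha-UAS-bla reporter stimulated with 17beta-estradiol; nearly all actives have a fitted effect of over 45% in size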; further: potency means the concentration at half of the fitted maximal effect)
[10] = qHTS assay to identify small molecule antagonists of the estrogen receptor alpha (ER-alpha) signaling pathway using the BG1 cell line - cell viability counter screen (AID 743081);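 further: compound given together with 17beta-estradiol as the ER stimulus; nearly all actives have a fitted effect of over 45% in size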; further: potency means the concentration at half of the fitted maximal effect
Aromatase (Homo sapiens) = Aromatase (Homo sapiens) (UniProt P11511); assay: qHTS assay to identify aromatase inhibitors (AID 743083); further: nearly all actives have a fitted effect of over 55% in size
Chain of Aromatase (Homo sapiens) (P11511 whole entry, looked up): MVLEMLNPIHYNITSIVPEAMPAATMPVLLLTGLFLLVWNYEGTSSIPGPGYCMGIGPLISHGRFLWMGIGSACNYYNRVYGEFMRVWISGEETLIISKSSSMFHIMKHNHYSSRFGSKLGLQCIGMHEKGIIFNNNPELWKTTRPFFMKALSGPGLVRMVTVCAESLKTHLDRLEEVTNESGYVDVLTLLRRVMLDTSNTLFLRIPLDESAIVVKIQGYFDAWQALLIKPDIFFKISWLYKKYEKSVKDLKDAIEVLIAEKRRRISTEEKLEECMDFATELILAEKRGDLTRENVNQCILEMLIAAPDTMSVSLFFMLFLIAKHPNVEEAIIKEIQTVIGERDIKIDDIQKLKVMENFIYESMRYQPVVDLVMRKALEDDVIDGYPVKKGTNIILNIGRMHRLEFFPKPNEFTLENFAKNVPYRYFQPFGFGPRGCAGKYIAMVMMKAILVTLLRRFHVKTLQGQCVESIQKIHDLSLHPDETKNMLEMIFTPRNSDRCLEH

[11] = qHTS assay to identify aromatase inhibitors - cell viability counter screen (AID 743084);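 further: cells stimulated with testosterone during compound exposure; nearly all actives have a fitted effect of over 55% in size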
[12] = molecular target: Aryl hydrocarbon receptor (Homo sapiens) (UniProt P35869); assay: qHTS assay to identify small molecule that activate the aryl hydrocarbon receptor (AhR) signaling pathway (AID 743085); further: nearly all actives have a fitted effect of over 15% in size; further: potency means the concentration at half of the fitted maximal effect;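 on activation: HG2L7.5c1 human HepG2 liver cells with stably integrated DRE-driven firefly reporter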
Chain of Aryl hydrocarbon receptor (Homo sapiens) (P35869 whole entry, looked up): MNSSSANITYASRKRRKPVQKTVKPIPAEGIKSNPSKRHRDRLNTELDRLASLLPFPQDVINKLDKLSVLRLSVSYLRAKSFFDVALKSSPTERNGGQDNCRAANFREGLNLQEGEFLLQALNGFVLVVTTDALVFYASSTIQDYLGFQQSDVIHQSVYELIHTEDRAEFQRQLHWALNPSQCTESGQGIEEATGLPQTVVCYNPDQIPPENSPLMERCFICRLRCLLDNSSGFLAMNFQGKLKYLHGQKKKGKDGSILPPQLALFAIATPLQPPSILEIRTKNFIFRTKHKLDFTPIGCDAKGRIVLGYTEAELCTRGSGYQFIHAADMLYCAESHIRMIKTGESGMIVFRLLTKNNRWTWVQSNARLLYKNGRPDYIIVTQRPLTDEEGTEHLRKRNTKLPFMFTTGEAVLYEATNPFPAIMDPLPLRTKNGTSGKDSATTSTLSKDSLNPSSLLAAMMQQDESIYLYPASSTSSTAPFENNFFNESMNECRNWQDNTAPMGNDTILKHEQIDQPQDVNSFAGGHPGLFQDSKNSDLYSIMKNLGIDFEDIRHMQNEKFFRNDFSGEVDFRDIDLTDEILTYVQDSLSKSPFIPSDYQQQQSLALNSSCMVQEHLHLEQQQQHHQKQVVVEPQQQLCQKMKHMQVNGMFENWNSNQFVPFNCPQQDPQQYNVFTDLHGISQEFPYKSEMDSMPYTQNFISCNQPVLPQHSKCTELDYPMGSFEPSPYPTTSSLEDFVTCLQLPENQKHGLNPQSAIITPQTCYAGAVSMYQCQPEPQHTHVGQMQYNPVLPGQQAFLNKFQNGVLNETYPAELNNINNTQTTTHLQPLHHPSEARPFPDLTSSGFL
Procedure, shortened: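 Reporter assay in engineered HepG2 line HG2L7.5c1, whose plasmid carries twenty dioxin responsive elements upstream of firefly luciferase. Treatment lasted 24 h at 37C; ONE-Glo luminescence gauged induction.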

[13] = qHTS assay to identify small molecule antagonists of the estrogen receptor alpha (ER-alpha) signaling pathway using the BG1 cell line (AID 743080; calls by dose curve;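 further: BG1 cells stimulated with 17beta-estradiol alongside compound; nearly all actives have a fitted effect of over 25% in size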)
Procedure, shortened: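 After 5 days in phenol-red-free 10% charcoal-stripped FBS medium, BG1-Luc-4E2 cells were seeded, left 24 h at 37 C, co-treated with compounds and 17beta-estradiol for 21.5 h, then assayed for viability and luciferase.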

[14] = molecular target: Peroxisome proliferator-activated receptor gamma (Homo sapiens) (UniProt P37231); assay: qHTS assay to identify small molecule agonists of the peroxisome proliferator-activated receptor gamma (PPARg) signaling pathway (AID 743094; active means well fitted activation curve with a large enough effect in the signal ratio in the repeat runs, not every such curve was filed as active; inconclusive means weak or mixed curves, or effect the other way; inactive means no such curve, though single readings can be large or run the other way; the % refers to the signal ratio)
Chain of Peroxisome proliferator-activated receptor gamma (Homo sapiens) (P37231 whole entry, looked up): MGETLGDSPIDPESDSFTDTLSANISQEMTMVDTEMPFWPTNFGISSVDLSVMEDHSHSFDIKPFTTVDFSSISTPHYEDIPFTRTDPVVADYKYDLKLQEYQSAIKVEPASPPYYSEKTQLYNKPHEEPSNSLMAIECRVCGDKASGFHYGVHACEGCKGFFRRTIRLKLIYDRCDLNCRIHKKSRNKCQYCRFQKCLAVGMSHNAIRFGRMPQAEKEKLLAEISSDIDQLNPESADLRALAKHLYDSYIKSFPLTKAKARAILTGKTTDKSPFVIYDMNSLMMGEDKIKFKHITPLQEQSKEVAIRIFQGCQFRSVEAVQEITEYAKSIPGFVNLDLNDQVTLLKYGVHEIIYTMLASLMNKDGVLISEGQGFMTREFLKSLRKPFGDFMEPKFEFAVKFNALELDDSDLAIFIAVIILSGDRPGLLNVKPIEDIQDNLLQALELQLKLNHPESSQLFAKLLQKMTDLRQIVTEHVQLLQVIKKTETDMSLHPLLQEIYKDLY
Procedure, shortened: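 Stably transfected HEK293H cells (GeneBLAzer PPARg UAS-bla) were incubated with test substances for 17 h at 37C after a 5 h pre-incubation; beta-lactamase activity was then detected by FRET substrate fluorescence.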

[15] = molecular target: Nuclear receptor subfamily 1 group I member 2 (Rattus norvegicus) (UniProt Q9R1A7); assay: Rat pregnane X receptor (rPXR) activation by small molecules, qHTS assay (AID 1346983); details: rPXR luciferase reporter cells, One-Glo luminescence, 24 h; max activation: stronger effect = higher value; further: nearly all actives have a fitted effect of over 20% in size; further: potency means the concentration at half of the fitted maximal effect
Chain of Nuclear receptor subfamily 1 group I member 2 (Rattus norvegicus) (Q9R1A7 whole entry, looked up): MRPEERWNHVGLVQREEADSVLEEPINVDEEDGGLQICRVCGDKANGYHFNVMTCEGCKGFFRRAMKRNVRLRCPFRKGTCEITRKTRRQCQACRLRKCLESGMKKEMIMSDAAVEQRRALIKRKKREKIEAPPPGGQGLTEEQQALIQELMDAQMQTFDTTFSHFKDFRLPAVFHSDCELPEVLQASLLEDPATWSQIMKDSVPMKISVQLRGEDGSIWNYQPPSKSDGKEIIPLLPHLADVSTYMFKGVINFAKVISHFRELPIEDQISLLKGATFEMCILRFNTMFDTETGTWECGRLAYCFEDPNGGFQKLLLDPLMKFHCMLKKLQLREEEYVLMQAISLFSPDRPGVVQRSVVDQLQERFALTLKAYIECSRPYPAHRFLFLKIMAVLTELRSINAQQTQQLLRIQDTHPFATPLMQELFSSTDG
Procedure, shortened: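 Cell-based rPXR activation assay: rPXR cells, 2,000 per well, rested 5hr at 37 C, then exposed to compounds in DMSO for 24 hr at 37 C. Luciferase activity read by One-Glo luminescence after 30 min at room temperature.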

[16] = molecular target: Nuclear receptor subfamily 1 group I member 2 (Homo sapiens) (UniProt O75469); assay: CYP3A4 induction through human pregnane X receptor (PXR) by small molecules, qHTS assay (AID 1346984); further: nearly all actives have a fitted effect of over 40% in size; further: potency means the concentration at half of the fitted maximal effect
Procedure, shortened: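 DPX-2 reporter cells; 24h cpd, 37C; Luciferin-IPA 3uM final x3h; One-Glo 30 min RT; lumi read.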

[17] = molecular target: Nuclear receptor subfamily 1 group I member 2 (Homo sapiens) (UniProt O75469); assay: Human pregnane X receptor (PXR) activation by small molecules, qHTS assay (AID 1346985); further: nearly all actives have a fitted effect of over 40% in size; further: potency means the concentration at half of the fitted maximal effect
Procedure, shortened: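 DPX-2 cells (HepG2 co-transfected with a PXR response element and a CYP3A4-promoter luciferase construct) were seeded at 2,000 per well, rested 5 hr at 37C, then exposed to DMSO-dissolved compounds for 24 hr. Activation was read as luciferase luminescence.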

Compound	Potency [1]	Potency [2]	Potency [3]	Potency [4]	Potency [5]	Potency [6]	Potency [7]	Potency [8]	Potency [9]	Potency [10]	Potency (Aromatase (Homo sapiens))	Potency [11]	Potency [12]	Potency [13]	Potency [14]	Potency [15]	Potency [16]	Potency [17]	max activation [15]
C=C1C(=C/C=C2\CCC[C@]3(C)[C@@H]([C@H](C)/C=C/[C@H](C)C(C)C)CC[C@@H]23)C[C@@H](O)C[C@@H]1O	29.8 µM (active)	inactive	inactive	inactive	inactive	inactive	–	–	–	–	–	–	–	–	–	–	–	–	–
CCC(C)[C@H]1O[C@]2(C=C[C@@H]1C)C[C@@H]1C[C@@H](C/C=C(\C)[C@@H](O[C@H]3C[C@H](OC)[C@@H](O[C@H]4C[C@H](OC)[C@H](NC(C)=O)[C@H](C)O4)[C@H](C)O3)[C@@H](C)/C=C/C=C3\CO[C@@H]4[C@H](O)C(C)=C[C@@H](C(=O)O1)[C@]34O)O2 (stereo partly drawn)	–	–	inactive	–	11.9 µM (active) and 29.8 µM (active)	inactive	2.66 µM (active) and 7.5 µM (active)	1.69 µM [inconclusive] (active)	8.49 µM (active) and 26.8 µM (active)	23.7 µM (active) and inactive	inactive	inactive	inactive	–	–	–	–	–	–
COC1=C(C(=O)O)N2C(=O)[C@@H](NC(=O)[C@H](N)C3=CCC=CC3)[C@H]2SC1	–	–	inactive	inactive	inactive	inactive	inactive	inactive	–	inactive	inactive	inactive	inactive	inactive	inactive	–	–	–	–
C[N+]1(C)CCN(CC(O)(c2ccccc2)C2CCCCC2)CC1 (stereo not drawn)	–	–	–	–	inactive	inactive	–	–	inactive	inactive	inactive	inactive	inactive	–	–	–	–	–	–
CCN(CC)CCOc1ccc(-c2nc3cc(Cl)ccc3s2)cc1	6.68 µM (active)	–	inactive	–	–	–	8.41 µM (active)	–	inactive	inactive	inactive	–	8.41 µM (active)	–	–	0.794 µM (active)	12.6 µM (active)	10 µM (active)	–
CCC(=O)c1ccc2c(c1)N(CCCN1CCN(CCO)CC1)c1ccccc1S2	–	–	inactive	inactive	–	–	10.6 µM (active)	–	inactive	–	–	inactive	–	inactive	–	–	14.1 µM (active)	25.1 µM (active)	-17.5% (inactive)
CN(C)CCCN1c2ccccc2C(C)(C)c2ccccc21	26.6 µM (active)	–	inactive	inactive	–	–	23.7 µM (active)	inactive	inactive	inactive	inactive	inactive	inactive	inactive	–	–	31.6 µM (active)	–	-1.25% (inactive)
CCNC(=O)[C@@H]1CCCN1C(=O)[C@H](CCCN=C(N)N)NC(=O)[C@H](CC(C)C)NC(=O)[C@@H](CC(C)C)NC(=O)[C@H](Cc1ccc(O)cc1)NC(=O)[C@H](CO)NC(=O)[C@H](Cc1c[nH]c2ccccc12)NC(=O)[C@H](Cc1cnc[nH]1)NC(=O)[C@@H]1CCC(=O)N1	–	–	–	–	inactive	inactive	–	–	inactive	–	inactive	inactive	inactive	inactive	inactive	–	–	–	–
Cc1cc(-n2c(=O)[nH]c(=O)n(C)c2=O)ccc1Oc1ccc(S(=O)(=O)C(F)(F)F)cc1	–	9.44 µM (active)	inactive	–	inactive	inactive	–	–	–	inactive	inactive	inactive	inactive	–	–	–	–	–	–
CC(C)(C)NC[C@H](O)COc1ccccc1C1CCCC1	12.7 µM (active)	–	inactive	inactive	–	–	9.02 µM (active)	inactive	inactive	–	inactive	inactive	inactive	inactive	inactive	–	inactive	inactive	-2.28% (inactive)
CC(O)[C@H]1CC[C@H]2[C@@H]3CC[C@@H]4C[C@@H](O)CC[C@]4(C)[C@H]3CC[C@]12C (stereo partly drawn)	inactive	inactive	3.38 µM [inconclusive] (active)	9.44 µM (active)	inactive	–	inactive	inactive	inactive	inactive	inactive	inactive	inactive	–	inactive	–	inactive	inactive	2.94% (inactive)
C[C@]12C=CC(=O)N[C@@H]1CC[C@@H]1[C@@H]2CC[C@]2(C)[C@@H](C(=O)Nc3cc(C(F)(F)F)ccc3C(F)(F)F)CC[C@@H]12	–	inactive	inactive	–	inactive	–	inactive	–	–	inactive	inactive	inactive	inactive	–	–	–	inactive	inactive	-1.05% (inactive)
COc1ccc2c(c1)OC(C)(C)C(c1ccccc1)C2c1ccc(OCCN2CCCC2)cc1 (stereo not drawn)	9.44 µM (active)	–	–	inactive	–	–	10.6 µM (active)	–	–	inactive	–	inactive	–	inactive	–	–	inactive	15.8 µM (active)	-6.65% (inactive)
